This is an account of results in PubChem BioAssay (NCI).

Some test systems named below: DU-145 prostate; K-562 leukemia; MALME-3M melanoma; MDA-MB-231 breast; RXF 393 renal; SF-268 CNS; SF-295 CNS; SF-539 CNS; UACC-257 melanoma; M14 melanoma.
Common to all, as to test: NCI-60 one-dose screen, 48 h (100 = growth as untreated, 0 = no growth, -100 = all killed)
What all share (conditions): 10 µM

Compounds without any hit were thinned out: in the full panel of roughly 83,000, 20% have a hit.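 Results are percent growth after 48 hours of single-concentration exposure. 100 means growth as in untreated cells, lower positive values show inhibition; negative values down to -100 show cell death.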 A number with no mark means an inactive call. Active and inactive are the calls of the source. The calls were made as follows: active = growth percent below 10; inactive = the rest.

Consider `CS(=O)(=O)c1nccc(-c2c(-c3cccc(OCc4ccc(F)cc4)c3)nc3sccn23)n1`, for which the growth with DU-145 prostate is -53.8% (active); in the assay with K-562 leukemia, 47.3%; in the assay with MALME-3M melanoma, 60.4%; with MDA-MB-231 breast it was 77.5%; in the assay with RXF 393 renal it was 79.6%; with SF-268 CNS, 90.2%. The growth in the assay with SF-295 CNS was 105%; with SF-539 CNS it was 104%; in the assay with UACC-257 melanoma it was 17%; in the assay on M14 melanoma it was 71.2%.

For the molecule `COc1ccc(/C=C2\CCCC3=C2NC(N)=NC3c2ccc(OC)cc2)cc1` (stereo not given), the growth was 109% in the assay on DU-145 prostate; 107% in the assay on K-562 leukemia; 99.6% with MALME-3M melanoma; 96.9% in the assay on MDA-MB-231 breast; 99.3% in the assay with RXF 393 renal; 109% with SF-268 CNS. Also, the growth in the assay with SF-295 CNS is 104%; in the assay on SF-539 CNS it was 107%; with UACC-257 melanoma, 91.2%; in the assay with M14 melanoma it was 106%.

Regarding `NC(CSC(c1ccccc1)(c1ccccc1)c1cccc2ccccc12)C(=O)O` (stereo not given), the growth was 106% with DU-145 prostate; 103% in the assay on K-562 leukemia; 112% with MALME-3M melanoma; 96.1% with MDA-MB-231 breast; 94.2% in the assay on RXF 393 renal; 85% in the assay with SF-268 CNS. The growth with SF-295 CNS is 91.1%; with SF-539 CNS it was 94.5%; in the assay with UACC-257 melanoma, 103%; in the assay on M14 melanoma, 108%.

On to `CCOS(=O)(=O)c1c(C(C)C)cc(C(C)C)cc1C(C)C`, for which the growth with DU-145 prostate was 103%; in the assay with K-562 leukemia, 92.8%; in the assay on MALME-3M melanoma it was 89.6%; in the assay on MDA-MB-231 breast, 99.5%; with RXF 393 renal it was 108%; with SF-268 CNS, 100%. The growth was 98.9% in the assay on SF-295 CNS, 99.4% in the assay with SF-539 CNS, 105% in the assay on UACC-257 melanoma and 92.8% in the assay on M14 melanoma.

As for `OCC1OC2C(NC(=S)N2c2ccccc2)C(O)C1O` (stereo not given), the growth with DU-145 prostate is 107%; in the assay with K-562 leukemia, 108%; with MALME-3M melanoma, 131%; in the assay on MDA-MB-231 breast, 99.8%; in the assay with RXF 393 renal, 108%; in the assay with SF-268 CNS, 96.8%. Besides, the growth in the assay on SF-295 CNS was 99.8%; in the assay with SF-539 CNS it was 102%; in the assay with UACC-257 melanoma it was 102%; in the assay with M14 melanoma, 120%.

In the case of `O=C(Nc1cc([N+](=O)[O-])c2[nH]c(=O)c3ccccc3c2c1)C(F)(F)F`, the growth in the assay with DU-145 prostate was 97.1%; with K-562 leukemia, 84.6%; in the assay with MALME-3M melanoma, 83.7%; with MDA-MB-231 breast it was 88.6%; in the assay on RXF 393 renal, 76.7%; with SF-268 CNS it was 86.7%. For the same molecule, the growth was 80.8% with SF-295 CNS, 93.6% in the assay with SF-539 CNS, 93.4% with UACC-257 melanoma and 107% in the assay on M14 melanoma.

Regarding `CCOC(=O)c1cc(C(=O)c2cc(OC)cc(OC)c2)n2ncc3ccccc3c12`, the growth was 46.4% in the assay on DU-145 prostate; 5.75% (active) in the assay with K-562 leukemia; 41.9% in the assay with MALME-3M melanoma; 42.9% with MDA-MB-231 breast; 29.1% with RXF 393 renal; 46.9% in the assay with SF-268 CNS. Moreover, the growth in the assay with SF-295 CNS was 8.71% (active); in the assay on SF-539 CNS, 11.5%; with UACC-257 melanoma it was 49%; with M14 melanoma it was 15.7%.

`CCCC1(CN2c3ccccc3Sc3ccc(Cl)cc32)CCN(CC)C1` (stereo not given): the growth in the assay with DU-145 prostate is -32.3% (active); with K-562 leukemia, -61.9% (active); in the assay with MALME-3M melanoma, -61.5% (active); with MDA-MB-231 breast, -28.4% (active); in the assay with RXF 393 renal, -33.7% (active); in the assay with SF-268 CNS it was 25.9%. Further, the growth in the assay with SF-295 CNS is -89.4% (active); in the assay with SF-539 CNS it was -7.27% (active); in the assay with UACC-257 melanoma, 4.91% (active); in the assay with M14 melanoma it was -93.2% (active).

As to `Cc1ccc(S(=O)(=O)N/N=C2\CCCc3ccccc32)cc1`, the growth was 114% in the assay with DU-145 prostate; 97.2% with K-562 leukemia; 105% with MALME-3M melanoma; 108% in the assay with MDA-MB-231 breast; 103% in the assay with RXF 393 renal; 102% in the assay on SF-268 CNS. Besides, the growth in the assay with SF-295 CNS was 104%; in the assay on SF-539 CNS, 108%; in the assay with UACC-257 melanoma, 93.8%; in the assay on M14 melanoma it was 118%.

For `COc1cccc2ccc(CC(O)(c3ccccc3)c3ccccc3)nc12`, the growth is 98.1% in the assay on DU-145 prostate; 91.9% in the assay with K-562 leukemia; 101% in the assay with MALME-3M melanoma; 85% in the assay on MDA-MB-231 breast; 108% in the assay on RXF 393 renal; 93.7% with SF-268 CNS. Further, the growth with SF-295 CNS was 86.4%; in the assay on SF-539 CNS, 103%; with UACC-257 melanoma, 95.5%; in the assay with M14 melanoma, 94.3%.

Regarding `CC(=O)Nc1ccc(CC[C@H]2CCC/C=C/[C@@H]3C[C@H](O)C[C@H]3[C@H](O)/C=C/C(=O)O2)cc1`, the growth with DU-145 prostate is 22.9%; in the assay on K-562 leukemia, 15.3%; with MALME-3M melanoma, -7.38% (active); with MDA-MB-231 breast, -88.4% (active); in the assay with RXF 393 renal, -32.1% (active); in the assay on SF-268 CNS, 13.8%. Moreover, the growth in the assay with SF-295 CNS is 16.9%; in the assay with SF-539 CNS it was 25.3%; with UACC-257 melanoma, -3.78% (active); in the assay on M14 melanoma, 9.87% (active).

On to `CCN(CC)c1ccc(/C=C2\SC(=O)C(Nc3nnc(-c4cccnc4SCc4ccccc4)o3)C2=O)cc1` (stereo not given), for which the growth is 28.9% with DU-145 prostate; 14.5% in the assay on K-562 leukemia; 57.9% with MALME-3M melanoma; 39.4% in the assay with MDA-MB-231 breast; -13.2% (active) with RXF 393 renal; 57.3% in the assay on SF-268 CNS. Also, the growth was 12.2% in the assay on SF-295 CNS, 13.8% with SF-539 CNS, 56.9% with UACC-257 melanoma and -11.6% (active) in the assay with M14 melanoma.

`COc1cc2cc(Oc3ccc(NC(=O)c4cccc(C(F)(F)F)c4)cc3)c(C)nc2cc1OC`: the growth in the assay on DU-145 prostate is 52.9%; in the assay with K-562 leukemia, 23.8%; in the assay on MALME-3M melanoma, 47.5%; in the assay on MDA-MB-231 breast, 33.3%; with RXF 393 renal it was 54%; in the assay on SF-268 CNS it was 62.9%. The growth is 8.94% (active) in the assay on SF-295 CNS, 60% with SF-539 CNS, 44.9% with UACC-257 melanoma and 16.1% with M14 melanoma.

As to `O=C1/C=C/[C@@H](O)[C@@H]2C[C@@H](O)C[C@H]2/C=C/CCC[C@H](C(F)(F)F)O1`, the growth in the assay on DU-145 prostate is 28.2%; in the assay with K-562 leukemia, 20.7%; with MALME-3M melanoma it was -10.9% (active); with MDA-MB-231 breast it was -31.8% (active); with RXF 393 renal, -28.8% (active); with SF-268 CNS it was 17.9%. Besides, the growth is 78% in the assay with SF-295 CNS, 21.4% with SF-539 CNS, 6% (active) with UACC-257 melanoma and 13.4% in the assay on M14 melanoma.
